These compounds were tested against Calmodulin-1 (Homo sapiens) (UniProt P0DP23) (assay: small molecules binding calmodulin-1 with EGTA – biochemical, small-molecule microarray, Cy5-labelled CALM1, profiling panel (AID 1111;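 also: labelled calmodulin applied in Tris saline Tween buffer holding calcium plus EGTA and DTT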)). Conditions: Cy5-CALM1 binding fluorescence, higher = more signal.
`Cc1nc2cc(Br)ccc2c(=O)n1Cc1cccc(O)c1` was tested, and the composite z-score was 0.523.
For `C=C[C@@H](C)[C@H](O)c1ccc(OCCO)cc1`, the composite z-score was -0.912.
`C=CCN1C(=O)[C@]2(O[C@H](CCO)[C@@H]([Si](C)(C)c3ccc(OC)cc3)[C@@H]2C)c2cc(NC(=O)c3ccc(OC)cc3)ccc21` gave a composite z-score of 0.0503.
`CCOC(=O)C[C@H]1[C@H](OC(=O)c2cc3ccccc3oc2=O)[C@@H](NC(=O)c2ccc3ccccc3c2)c2cc(OCCCO)ccc2N1C(=O)Cc1ccc(OC)cc1` gave a composite z-score of 0.31.
`COc1ccc(C#Cc2ccc3c(c2)[C@]2(C(=O)N3)[C@H](c3ccc(OCCO)cc3)N3[C@H](c4ccccc4)[C@H](c4ccccc4)OC(=O)[C@H]3[C@@H]2C(=O)N2CCc3cc(OC)c(OC)cc3C2)cc1` showed a composite z-score of 1.08.
Work on `COC(=O)c1c2oc(c1C(=O)OC)C(=O)N1CCC[C@H]1Cn1nncc1CN(Cc1ccccc1)C(=O)N[C@H](CO)CC2` yielded a composite z-score of 0.724.
With `COC(=O)C(CC#Cc1ccc2c(c1)[C@]1(C(=O)N2)[C@H](c2ccc(O)cc2)N2[C@H](c3ccccc3)[C@H](c3ccccc3)OC(=O)[C@H]2[C@@H]1C(=O)N1CCCCCCC1)C(=O)OC` the composite z-score was 2.75.
`C=C[C@H](C)[C@H](OC(=O)Nc1ccc(OC)cc1)c1ccc(OCCO)cc1` showed a composite z-score of -1.39.
Compound `[N-]=[N+]=NC[C@H](Cc1ccccc1)NC(=O)c1ccccc1` has a composite z-score of -0.334.
`COc1ccc([Si](C)(C)[C@H]2[C@H](CC(=O)N3Cc4ccccc4C[C@H]3CO)O[C@@]3(C(=O)N(Cc4ccc(N5C(=O)c6cccc7cccc5c67)cc4)c4ccccc43)[C@@H]2C)cc1` was tested, and the composite z-score was 0.732.
